These results are taken from PubChem BioAssay (NCI).

About 79,000 compounds went through this panel and 15% of them were active in at least one assay; those are over-represented in the sample as a whole. Values without a mark were called inactive. Active and inactive are the calls of the source. No stated cut-off is given here; in the data, active means growth inhibition above about 70%; inactive means the rest.

The nature of experiment [1]: NCI Yeast Anticancer Drug Screen. Data for the rad50 strain (AID 155).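 Further: 0% = growth of vehicle-only cultures of the same strain.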 The conditions noted are these: S. cerevisiae rad50 strain growth inhibition; at 50.0 µM; stronger effect = higher value. The method, boiled down: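 Compounds were tested on a yeast strain with an engineered DNA damage repair alteration; the reported value is growth inhibition normalised to vehicle treatment.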

A short description of experiment [2]: NCI Yeast Anticancer Drug Screen. Data for the mec2-1 strain (AID 157). To be noted: S. cerevisiae mec2-1 strain, at 50.0 µM, stronger effect = higher value. In a few lines:
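Vehicle-treated cultures served as reference for growth inhibition of compound-exposed mec2-1 yeast.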

The nature of experiment [3]: NCI Yeast Anticancer Drug Screen. Data for the sgs1 mgt1 strain (AID 161).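 Further: 0% = growth of cultures given vehicle only.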 To be noted: S. cerevisiae sgs1 mgt1 strain, at 50.0 µM, stronger effect = higher value. In a few lines:
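Inhibition of yeast growth, normalised to vehicle-treated controls, is reported for a strain bearing genetic alterations in DNA damage repair.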

Experiment [4] can be described thus: NCI Yeast Anticancer Drug Screen. Data for the cln2 rad14 strain (AID 165).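 Further: 0% = growth equal to vehicle treated cultures.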 To be noted: S. cerevisiae cln2 rad14 strain, at 50.0 µM, stronger effect = higher value. The method, boiled down:
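Each compound was tested on cln2 rad14 yeast. Inhibition of growth was calculated against vehicle-exposed controls.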

Experiment [5] can be described thus: NCI Yeast Anticancer Drug Screen. Data for the bub3 strain (AID 167). To be noted: S. cerevisiae bub3 mutant strain, at 50.0 µM, stronger effect = higher value. In a few lines: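 Growth of a checkpoint-deficient yeast mutant is measured after compound exposure. Values represent inhibition relative to vehicle.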
Experiment [6] in a line: NCI Yeast Anticancer Drug Screen. Data for the mlh1 rad18 strain (AID 175). To be noted: S. cerevisiae mlh1 rad18 strain growth inhibition; at 50.0 µM; stronger effect = higher value. The method, boiled down: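 Vehicle-treated cultures served as the reference for growth inhibition in a yeast strain carrying DNA damage repair alterations exposed to each compound.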

On to `C=CCSc1ncnc2c1c(C#N)cn2C1OC(CO)C(O)C1O` (stereo not given), for which the growth inhibition in experiment [1] was 22%; in experiment [2] it was -21.2%; in experiment [3] it was -16.9%; in experiment [4] it was 17.5%; in experiment [5], 7.25%; in experiment [6] it was 28.4%.

In the case of `O=[N+]([O-])c1cc(NC(=S)SCc2ccc3c(c2)OCO3)ccc1Cl`, the growth inhibition in experiment [1] is 82.7% (active); in experiment [2] it was 72.2% (active); in experiment [3] it was 76.7% (active); in experiment [4], 42.8%; in experiment [5] it was 56.4%; in experiment [6], 78% (active).

With `O=C1c2ccccc2C(=O)c2c1nnn2-c1ccccc1`, the growth inhibition in experiment [1] was 41.7%; in experiment [2] it was 5.95%; in experiment [3], 21.2%; in experiment [4] it was -4.45%; in experiment [5], 17.2%; in experiment [6], -2.15%.

Take `CC1(C)CNC[C@](C)(OCc2ccccc2)N1`: the growth inhibition in experiment [1] was -24.4%; in experiment [2] it was -29.1%; in experiment [3], -11.3%; in experiment [4] it was 11.2%; in experiment [5], 10.9%; in experiment [6], -4.7%.

Turning to `O=[N+]([O-])c1ccc(N/N=C\C2C=CCCC2)c([N+](=O)[O-])c1` (stereo not given), the growth inhibition in experiment [1] was -13.2%; in experiment [2], -0.1%; in experiment [3], -5.65%; in experiment [4], -31.8%; in experiment [5], -1.05%; in experiment [6] it was -19.9%.

Take `CC(=O)Oc1ccc(NCNc2ccc(OC(C)=O)cc2)cc1`: the growth inhibition is -11.8% in experiment [1]; 0.95% in experiment [2]; -3.2% in experiment [3]; -26.6% in experiment [4]; -2.25% in experiment [5]; -3.35% in experiment [6].

As for `CCCCCCCCCCCCCCCCCC[N+](C)(C)Cc1c(Cl)c(Cl)c(Cl)c(Cl)c1Cl`, the growth inhibition in experiment [1] is 10.8%; in experiment [2], 8.9%; in experiment [3], 20.4%; in experiment [4], -18.9%; in experiment [5] it was 24.6%; in experiment [6], 1.65%.

With `CCC(CC)NCCCNc1cc(OC)cc2cccnc12`, the growth inhibition in experiment [1] is 20.8%; in experiment [2], 33.6%; in experiment [3], 53.8%; in experiment [4] it was 4.65%; in experiment [5], 30.9%; in experiment [6], 48.6%.

Turning to `O=C(Cl)c1cc(-c2ccc(Cl)cc2)nc2c(-c3ccccc3)cccc12`, the growth inhibition in experiment [1] is -4.05%; in experiment [2], 9.15%; in experiment [3], -9.4%; in experiment [4] it was -38.5%; in experiment [5] it was -0.35%; in experiment [6], 8.5%.

`CC(=O)C1(c2ccccc2)C(C)(C)C(C)(C)C(=O)C(C)(C)C1(C)C`: the growth inhibition in experiment [1] is 19.4%; in experiment [2] it was 7.55%; in experiment [3] it was 15.4%; in experiment [4] it was 16.9%; in experiment [5], 12.9%; in experiment [6] it was 21.6%.

As to `Cc1cc(=O)[nH]c(Nc2nc3ccccc3[nH]2)n1`, the growth inhibition in experiment [1] was 1.1%; in experiment [2], -0.75%; in experiment [3], 6.7%; in experiment [4] it was 20.8%; in experiment [5] it was -1.4%; in experiment [6] it was 5.9%.

Regarding `COc1ccc(/C=C2\NC(=O)NC2=O)cc1Br`, the growth inhibition was 11.8% in experiment [1]; 10.4% in experiment [2]; 2.65% in experiment [3]; 7% in experiment [4]; 9.1% in experiment [5]; 8.5% in experiment [6].

`COC(=O)c1c2cccccc-2c(C(=O)OC)c1N`: the growth inhibition in experiment [1] was 15%; in experiment [2], 17.9%; in experiment [3] it was 28.8%; in experiment [4] it was -24.8%; in experiment [5], 36%; in experiment [6], 42.6%.

Consider `CN1N=C2c3ccccc3OC(c3ccccc3)[C@H]2C1c1ccccc1` (stereo not given in full), for which the growth inhibition in experiment [1] is -46.8%; in experiment [2], -47.2%; in experiment [3] it was -40.2%; in experiment [4], -3.8%; in experiment [5], -61.4%; in experiment [6] it was -41.7%.

As to `O=C(O)CN1CCCCC1`, the growth inhibition in experiment [1] is -5.65%; in experiment [2] it was 5.5%; in experiment [3], -3.8%; in experiment [4] it was -27.1%; in experiment [5], -4.1%; in experiment [6], -6.65%.

Turning to `CC(C)(O)C1OCC(C2CCC3(C)C4=CCC5C(C)(C)C(O)CCC5(C)C4CCC23C)CC1O` (stereo not given), the growth inhibition is 23.7% in experiment [1]; 27.6% in experiment [2]; 34.8% in experiment [3]; 42.6% in experiment [4]; 21.5% in experiment [5]; 4.75% in experiment [6].

On to `C/C(=N/NC(N)=O)C1=CCCCC1`, for which the growth inhibition in experiment [1] is -7%; in experiment [2] it was 7.3%; in experiment [3] it was 6.35%; in experiment [4], 4.1%; in experiment [5] it was 0.7%; in experiment [6] it was 7.4%.

Regarding `O=C1C2C=CC(n3[nH]c(=O)n(Cc4ccccc4)c3=O)CC2C(=O)N1c1ccc(Br)cc1` (stereo not given), the growth inhibition in experiment [1] is -3.8%; in experiment [2] it was 3.8%; in experiment [3], 3.1%; in experiment [4], -30.4%; in experiment [5], 4.15%; in experiment [6] it was 2%.

In the case of `CNC(=O)OCc1c(-c2ccccc2)c(-c2ccccc2)n(C)c1COC(=O)NC`, the growth inhibition was 37.6% in experiment [1]; 22.5% in experiment [2]; 51.7% in experiment [3]; 15.8% in experiment [4]; 33.2% in experiment [5]; 87.8% (active) in experiment [6].

As to `O=C(O)CNc1cc(-c2ccccc2)nc(NCC(=O)O)n1`, the growth inhibition in experiment [1] was -53.7%; in experiment [2], -12.3%; in experiment [3], 4.45%; in experiment [4] it was 17.8%; in experiment [5], -29.1%; in experiment [6] it was 25.4%.
